Measurements from PubChem BioAssay (Tox21).
Results filed as inconclusive are left out. Where a call stands in place of a potency, no number is given. Values without a mark were called inactive. Active and inactive are the calls of the source. The call rests on the fitted dose curve; in most records, active means well fitted inhibition curve with a large enough effect in the repeat runs; inconclusive means weak or mixed curves; inactive means flat fitted curve, though single readings scatter.

The compounds below were run against Voltage-gated inwardly rectifying potassium channel KCNH2 (Homo sapiens) (UniProt Q12809) (assay: Human Ether-a-go-go-Related Gene (hERG) channel small molecule antagonists: fluorescence cell-based qHTS assay (AID 1671200; further: nearly all actives have a fitted effect of over 50% in size)). Settings: hERG-U2OS cells, FluxOR thallium flux fluorescence; series mostly up to 76.8 µM; activity change, negative = inhibition: at the top concentration.
Excerpt: National Center for Advancing Translational Sciences [NCATS]
U.S. Environmental Protection Agency [EPA]
National Institutes of Environmental Health Sciences [NIEHS]
National Toxicology Program [NTP]
U.S. Food and Drug Administration [FDA]
Mutations in the hERG channel cause Long QT (LQT) syndrome. LQT syndrome is a cardiac disorder which can cause ventricle arrhythmia and sudden death. Additionally, compounds which block the hERG channel can cause acquired LQT syndrome. Several FDA approved drugs have been removed from the market due to their hERG blocking activity. A cell-based hERG channel inhibition assay can be used to screen chemical compounds that inhibit hERG channel. This assay measures hERG channel activity using thallium ions as surrogate ions to measure potassium into the cells.
Tox21 Assay Protocol Summary:
hERG-U2OS cells were resuspended in culture medium and dispensed into 1536-well, black wall/clear-bottom plates at 1000cells/well/3uL using a Multidrop Combi dispenser (Thermo Fisher, Waltham, MA). After plates were incubated at 37 C overnight, 3 uL of Loading Buffer provided by FluxOR II Potassium Ion Channel Assay kit (Thermo, Carlsbad, CA) was added to each well. The assay plates were then incubated at room temperature in the dark for 1h. […] After the assay plates were incubated at room temperature for 10 min, 1 uL of Stimulus Buffer provided by FluxOR II Potassium Ion Channel Assay kit was added into each well and fluorescence intensity (480nm excitation/540nm emission) was continuously measured for 2 min at 1 second intervals using a Functional Drug Screening System (FDSS) 7000EX kinetic plate reader (Hamamatsu, Japan).

Voltage-gated inwardly rectifying potassium channel KCNH2 (Homo sapiens), sequence (Q12809 whole entry, looked up): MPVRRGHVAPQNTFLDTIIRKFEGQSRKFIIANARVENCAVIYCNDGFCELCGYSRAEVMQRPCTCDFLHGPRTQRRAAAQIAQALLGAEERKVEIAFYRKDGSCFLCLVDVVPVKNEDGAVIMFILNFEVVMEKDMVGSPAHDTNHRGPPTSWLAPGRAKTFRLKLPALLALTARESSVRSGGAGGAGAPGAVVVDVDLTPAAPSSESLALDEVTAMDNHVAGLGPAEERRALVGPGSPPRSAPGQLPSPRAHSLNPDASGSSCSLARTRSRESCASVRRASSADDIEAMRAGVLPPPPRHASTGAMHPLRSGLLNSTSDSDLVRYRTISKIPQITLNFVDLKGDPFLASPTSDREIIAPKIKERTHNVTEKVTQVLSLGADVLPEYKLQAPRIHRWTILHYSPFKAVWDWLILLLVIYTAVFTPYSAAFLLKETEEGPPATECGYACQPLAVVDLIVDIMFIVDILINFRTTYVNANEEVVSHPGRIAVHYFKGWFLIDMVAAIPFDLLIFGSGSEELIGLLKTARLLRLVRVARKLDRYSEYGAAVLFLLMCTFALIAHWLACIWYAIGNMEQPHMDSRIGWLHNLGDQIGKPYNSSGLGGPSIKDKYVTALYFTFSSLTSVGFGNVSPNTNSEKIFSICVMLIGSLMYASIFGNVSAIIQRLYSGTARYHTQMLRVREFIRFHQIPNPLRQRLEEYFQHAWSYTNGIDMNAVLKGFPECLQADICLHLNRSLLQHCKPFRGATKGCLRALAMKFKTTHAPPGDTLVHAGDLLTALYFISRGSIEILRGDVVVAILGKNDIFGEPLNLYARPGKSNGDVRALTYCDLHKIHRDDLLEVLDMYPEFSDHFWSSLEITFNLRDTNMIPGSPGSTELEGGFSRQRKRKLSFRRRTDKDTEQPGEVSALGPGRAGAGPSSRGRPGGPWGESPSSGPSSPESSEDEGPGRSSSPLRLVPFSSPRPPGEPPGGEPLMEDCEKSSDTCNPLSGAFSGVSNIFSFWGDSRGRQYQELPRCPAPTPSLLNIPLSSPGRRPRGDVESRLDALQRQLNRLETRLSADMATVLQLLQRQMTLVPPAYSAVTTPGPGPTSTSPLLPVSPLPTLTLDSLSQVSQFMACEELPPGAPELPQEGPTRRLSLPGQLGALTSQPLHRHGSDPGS

| SMILES | Potency | activity change, negative = inhibition [%] |
| --- | --- | --- |
| CC1(C)OC[C@@H]2O[C@@]3(C(=O)O)OC(C)(C)O[C@H]3[C@@H]2O1 | inactive | – |
| CCCCCCO | inactive | – |
| CC(C)CCCCCCCOC(=O)CCCCC(=O)OCCCCCCCC(C)C | inactive | – |
| Clc1ccccn1 | inactive | – |
| CC(C)(Oc1ccc(CCNC(=O)c2ccc(Cl)cc2)cc1)C(=O)O | inactive | – |
| O=C(O)Cn1c(=O)n(Cc2ccc(Br)cc2F)c(=O)c2ccc(Cl)cc21 | inactive | – |
| CN/C(=C\[N+](=O)[O-])NCCSCc1csc(CN(C)C)n1 | inactive | – |
| CN(C)CCOC(=O)COc1ccc(Cl)cc1 | inactive | – |
| CCc1ccccc1CC | inactive | – |
| c1ccc2c(c1)Cc1ccccc1-2 | – | -22.8 |
| C=Cc1ccc(C)cc1 | inactive | – |
| CCCCCCCO | inactive | – |
| C[C@]12CCC(=O)C=C1CC[C@@H]1[C@@H]2[C@@H](O)C[C@@]2(C)[C@H]1CC[C@]2(O)C(=O)CO | inactive | – |
| COc1ccccc1OCC(O)CO (stereo not given) | inactive | – |
| OC1C(O)C(O)C(O)C(O)C1O (stereo not given) | inactive | – |
| O=S(=O)(O)c1ccc(N=Nc2c(O)ccc3cc(S(=O)(=O)O)ccc23)cc1 | inactive | – |
| O=C1c2ccccc2CCc2ccccc21 | inactive | – |
| CC(C)(C)c1cc(Cc2cc(C(C)(C)C)c(O)c(C(C)(C)C)c2)cc(C(C)(C)C)c1O | inactive | – |
| COC(=O)CCCC(=O)OC | inactive | – |
| C=CC(=O)OCCC(=O)O | inactive | – |

| SMILES | Potency | activity change, negative = inhibition [%] |
| --- | --- | --- |
| C=C(C)C(=O)OCC(C)C | inactive | – |
| O=C(O)c1ccc(S(=O)(=O)N(Cl)Cl)cc1 | inactive | – |
| CC(=O)c1ccc(O)cc1 | inactive | – |
| CC(C)c1cccc(C(C)C)c1 | inactive | – |
| C[Si]1(C)O[Si](C)(C)O[Si](C)(C)O[Si](C)(C)O1 | inactive | – |
| CC(C)OC(=O)COc1ccc(Cl)cc1Cl | inactive | – |
| Brc1ccc(Br)c(Br)c1 | inactive | – |
| C=CCc1ccc(OC)c(OC)c1 | inactive | – |
| NCCNCCN | – | 4 |
| N[C@H](Cc1c[nH]c2ccccc12)C(=O)O | inactive | – |
| CNC(=S)N(C)C | inactive | – |
| CCCCCC(=O)O | inactive | – |
| CC(CCO)CC(C)(C)C (stereo not given) | inactive | – |
| CC(=O)OCc1ccccc1 | inactive | – |
| CC(O)CC(C)(C)O (stereo not given) | inactive | – |
| Nc1ccc(Cl)c(N)c1 | inactive | – |
| C=CCCCCCCCCC(=O)O | inactive | – |
| C=C(C)CNCC | inactive | – |
| CC(C)OP(=O)(CP(=O)(OC(C)C)OC(C)C)OC(C)C | inactive | – |
| CC(=O)CC(C)(C)O | inactive | – |
